What all share (test): DAPPL (digital affinity profiling via proximity ligation, sequencing); 10 mM Tris-HCl pH 7.5, 50 mM NaCl, 1 mM DTT, 4% glycerol, room temperature, 30 min; GST-TFs on glutathione beads, 16-mer random dsDNA library, 0.1% formaldehyde crosslink after washing; high values mean tight binding
For one experiment, the target named is T1, FLI1 (Homo sapiens, UniProt Q01543 1-452).
T1 sequence: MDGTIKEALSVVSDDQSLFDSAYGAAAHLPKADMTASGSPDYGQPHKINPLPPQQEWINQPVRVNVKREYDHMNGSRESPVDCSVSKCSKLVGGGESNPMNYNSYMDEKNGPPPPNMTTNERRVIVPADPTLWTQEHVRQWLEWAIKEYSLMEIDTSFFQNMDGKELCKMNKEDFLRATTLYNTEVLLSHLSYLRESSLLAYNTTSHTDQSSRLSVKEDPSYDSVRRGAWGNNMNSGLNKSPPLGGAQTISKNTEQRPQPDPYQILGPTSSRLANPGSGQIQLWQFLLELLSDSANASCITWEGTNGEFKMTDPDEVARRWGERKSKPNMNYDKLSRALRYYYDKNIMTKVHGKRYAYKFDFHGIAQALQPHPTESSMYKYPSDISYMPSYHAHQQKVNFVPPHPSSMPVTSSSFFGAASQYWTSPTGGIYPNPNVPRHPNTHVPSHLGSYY
Particulars: protein: recombinant; tags: N-terminal GST; dsDNA, one strand shown. The method, boiled down:
(§1)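 Sequencing on an Illumina NextSeq500 followed washing, crosslinking with 0.1% formaldehyde, proximity ligation (BsaI/T4 ligase, 1 h, 37 °C) and PCR amplification of pools that had been incubated for 30 min at room temperature with 200 nmole of a random double-stranded 16-mer DNA library in Tris/NaCl/DTT/glycerol buffer. Each pool held DNA-barcoded human transcription factors, expressed in yeast as GST fusions and captured on glutathione beads, plus a tag-only sample. Binding signal is a hexamer's read frequency for a factor divided by its frequency in the tag-only sample.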

Another experiment addresses T2, ELK1 (Homo sapiens, UniProt P19419 1-428).
T2 sequence: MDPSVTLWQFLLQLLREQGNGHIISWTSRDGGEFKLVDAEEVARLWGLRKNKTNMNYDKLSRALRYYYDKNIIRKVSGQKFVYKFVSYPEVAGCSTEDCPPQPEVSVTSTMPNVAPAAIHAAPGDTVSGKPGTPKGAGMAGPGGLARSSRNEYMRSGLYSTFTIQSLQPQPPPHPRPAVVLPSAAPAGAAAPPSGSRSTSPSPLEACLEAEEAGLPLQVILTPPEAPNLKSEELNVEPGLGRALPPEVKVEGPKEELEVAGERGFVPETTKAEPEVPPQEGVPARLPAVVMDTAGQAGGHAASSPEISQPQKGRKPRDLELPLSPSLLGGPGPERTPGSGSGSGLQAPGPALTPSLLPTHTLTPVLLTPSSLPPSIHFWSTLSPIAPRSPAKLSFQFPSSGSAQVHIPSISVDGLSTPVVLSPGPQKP
Particulars: protein: recombinant; tags: N-terminal GST; dsDNA, one strand shown. The gist of the method: as §1

In the next experiment the target is T3, GABPA (Homo sapiens, UniProt Q06546 1-454).
T3 sequence: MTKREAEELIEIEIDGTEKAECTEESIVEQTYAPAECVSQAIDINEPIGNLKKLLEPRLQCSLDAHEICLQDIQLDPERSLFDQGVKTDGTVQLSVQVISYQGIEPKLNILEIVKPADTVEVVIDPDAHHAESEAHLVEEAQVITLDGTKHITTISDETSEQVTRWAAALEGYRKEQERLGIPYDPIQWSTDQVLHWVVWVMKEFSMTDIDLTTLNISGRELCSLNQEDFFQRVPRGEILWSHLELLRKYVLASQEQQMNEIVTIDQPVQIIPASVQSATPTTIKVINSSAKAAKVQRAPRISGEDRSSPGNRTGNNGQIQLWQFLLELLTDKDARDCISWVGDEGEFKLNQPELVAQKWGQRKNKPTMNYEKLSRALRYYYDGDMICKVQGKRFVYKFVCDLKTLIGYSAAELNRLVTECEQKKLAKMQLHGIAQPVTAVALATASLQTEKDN
Conditions: protein: recombinant; tags: N-terminal GST; dsDNA, one strand shown. The gist of the method: as §1

In a further experiment the target is T4, ERG (Homo sapiens, UniProt P11308 1-479).
T4 sequence: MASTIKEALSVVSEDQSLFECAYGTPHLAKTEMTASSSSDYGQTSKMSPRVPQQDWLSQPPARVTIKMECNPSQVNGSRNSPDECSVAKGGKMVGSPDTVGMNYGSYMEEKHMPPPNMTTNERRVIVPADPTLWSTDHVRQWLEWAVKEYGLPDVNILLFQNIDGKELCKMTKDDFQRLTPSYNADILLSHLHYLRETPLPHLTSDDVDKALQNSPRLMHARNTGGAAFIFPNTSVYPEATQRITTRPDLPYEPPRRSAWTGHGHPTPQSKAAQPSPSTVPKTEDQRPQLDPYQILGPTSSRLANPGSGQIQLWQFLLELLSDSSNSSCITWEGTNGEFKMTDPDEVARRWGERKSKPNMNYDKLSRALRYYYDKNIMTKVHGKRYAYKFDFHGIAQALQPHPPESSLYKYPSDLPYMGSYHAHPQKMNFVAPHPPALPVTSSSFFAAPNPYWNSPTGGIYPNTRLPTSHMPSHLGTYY
Conditions: protein: recombinant; tags: N-terminal GST; dsDNA, one strand shown. The gist of the method: as §1

Another experiment deals with ELF1 (Homo sapiens, UniProt P32519 1-619). Particulars: protein: recombinant; tags: N-terminal GST; dsDNA, one strand shown. The gist of the method: as §1
Chain of ELF1 (P32519 whole entry): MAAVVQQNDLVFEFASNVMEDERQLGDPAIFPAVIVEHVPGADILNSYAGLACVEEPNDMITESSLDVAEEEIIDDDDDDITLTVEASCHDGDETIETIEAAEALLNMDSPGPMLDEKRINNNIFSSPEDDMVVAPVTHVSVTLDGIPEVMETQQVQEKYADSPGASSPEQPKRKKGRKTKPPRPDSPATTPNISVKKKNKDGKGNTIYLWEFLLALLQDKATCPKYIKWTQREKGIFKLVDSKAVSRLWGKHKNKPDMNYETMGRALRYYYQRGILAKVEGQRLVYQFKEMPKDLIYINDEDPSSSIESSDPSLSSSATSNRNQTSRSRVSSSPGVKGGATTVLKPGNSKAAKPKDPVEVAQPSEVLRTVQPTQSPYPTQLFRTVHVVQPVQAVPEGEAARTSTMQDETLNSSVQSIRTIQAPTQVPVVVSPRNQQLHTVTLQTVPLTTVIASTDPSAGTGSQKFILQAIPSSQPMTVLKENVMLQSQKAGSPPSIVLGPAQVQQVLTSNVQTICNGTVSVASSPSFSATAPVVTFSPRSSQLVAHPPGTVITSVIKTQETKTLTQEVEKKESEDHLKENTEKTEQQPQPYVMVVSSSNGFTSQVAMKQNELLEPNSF
A further experiment deals with T5, EHF (Homo sapiens, UniProt Q9NZC4 1-300).
T5 sequence: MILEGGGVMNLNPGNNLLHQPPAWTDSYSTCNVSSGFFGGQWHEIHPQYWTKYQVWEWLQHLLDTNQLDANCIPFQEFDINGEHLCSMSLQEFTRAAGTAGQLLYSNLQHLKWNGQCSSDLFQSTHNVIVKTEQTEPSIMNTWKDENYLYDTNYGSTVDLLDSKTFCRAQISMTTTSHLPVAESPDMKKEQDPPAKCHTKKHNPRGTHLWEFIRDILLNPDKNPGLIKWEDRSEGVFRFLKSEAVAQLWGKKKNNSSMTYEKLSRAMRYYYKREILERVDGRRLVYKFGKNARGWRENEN
Conditions: protein: recombinant; tags: N-terminal GST; dsDNA, one strand shown. The gist of the method: as §1

A further experiment has as its target SPI1 (Homo sapiens, UniProt P17947 1-270). Conditions: protein: recombinant; tags: N-terminal GST; dsDNA, one strand shown. The method, boiled down:
as §1

The target in the next experiment is SPIB (Homo sapiens, UniProt Q01892 1-262). Conditions: protein: recombinant; tags: N-terminal GST; dsDNA, one strand shown. The gist of the method: as §1
Chain of SPIB (Q01892 whole entry): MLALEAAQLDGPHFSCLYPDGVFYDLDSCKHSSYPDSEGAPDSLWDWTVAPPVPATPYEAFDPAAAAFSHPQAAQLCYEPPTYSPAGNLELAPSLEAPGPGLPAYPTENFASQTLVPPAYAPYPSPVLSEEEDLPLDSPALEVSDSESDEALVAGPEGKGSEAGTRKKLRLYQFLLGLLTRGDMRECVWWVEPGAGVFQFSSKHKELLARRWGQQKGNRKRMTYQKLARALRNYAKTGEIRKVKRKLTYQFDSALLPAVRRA
The next experiment concerns the target T6, ELK3 (Homo sapiens, UniProt P41970 1-407).
T6 sequence: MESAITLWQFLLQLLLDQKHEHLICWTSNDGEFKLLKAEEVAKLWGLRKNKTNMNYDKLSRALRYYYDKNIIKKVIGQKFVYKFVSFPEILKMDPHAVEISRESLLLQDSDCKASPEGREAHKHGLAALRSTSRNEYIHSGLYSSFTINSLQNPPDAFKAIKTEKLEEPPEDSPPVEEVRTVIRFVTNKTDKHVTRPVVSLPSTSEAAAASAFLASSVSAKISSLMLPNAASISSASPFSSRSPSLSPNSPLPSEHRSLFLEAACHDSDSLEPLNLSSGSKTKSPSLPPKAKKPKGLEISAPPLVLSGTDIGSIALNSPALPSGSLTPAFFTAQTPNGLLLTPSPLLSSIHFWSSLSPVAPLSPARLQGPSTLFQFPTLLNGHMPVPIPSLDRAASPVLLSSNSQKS
Particulars: protein: recombinant; tags: N-terminal GST; dsDNA, one strand shown. The method, boiled down: as §1

The target in another experiment is T7, FEV (Homo sapiens, UniProt Q99581 1-238).
T7 sequence: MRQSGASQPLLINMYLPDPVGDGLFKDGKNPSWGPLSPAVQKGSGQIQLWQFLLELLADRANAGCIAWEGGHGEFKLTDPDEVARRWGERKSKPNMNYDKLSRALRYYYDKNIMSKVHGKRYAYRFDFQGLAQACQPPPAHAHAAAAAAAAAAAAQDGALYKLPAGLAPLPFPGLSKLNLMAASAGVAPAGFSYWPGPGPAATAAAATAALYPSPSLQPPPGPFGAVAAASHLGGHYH
Conditions: protein: recombinant; tags: N-terminal GST; dsDNA, one strand shown. The method, boiled down:
as §1

In the next experiment the target is ETV5 (Homo sapiens, UniProt P41161 1-510). Particulars: protein: recombinant; tags: N-terminal GST; dsDNA, one strand shown. The gist of the method:
as §1

For a further experiment, the target named is HSF1 (Homo sapiens, UniProt Q00613 1-529). Conditions: protein: recombinant; tags: N-terminal GST; chain copies: 3; dsDNA, one strand shown. The gist of the method:
as §1

In a further experiment the target is T8, SPIC (Homo sapiens, UniProt Q8N5J4 1-248).
T8 sequence: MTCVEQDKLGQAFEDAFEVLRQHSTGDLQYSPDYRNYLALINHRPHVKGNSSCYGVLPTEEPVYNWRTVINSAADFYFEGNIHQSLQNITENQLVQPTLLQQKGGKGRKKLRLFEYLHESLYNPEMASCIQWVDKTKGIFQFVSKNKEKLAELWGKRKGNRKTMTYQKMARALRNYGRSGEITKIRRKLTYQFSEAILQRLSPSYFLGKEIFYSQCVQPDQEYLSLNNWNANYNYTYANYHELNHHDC
Particulars: protein: recombinant; tags: N-terminal GST; dsDNA, one strand shown. The gist of the method:
as §1

The target of the next experiment is ELF4 (Homo sapiens, UniProt Q99607 1-663). Particulars: protein: recombinant; tags: N-terminal GST; dsDNA, one strand shown. The gist of the method: as §1
Chain of ELF4 (Q99607 whole entry): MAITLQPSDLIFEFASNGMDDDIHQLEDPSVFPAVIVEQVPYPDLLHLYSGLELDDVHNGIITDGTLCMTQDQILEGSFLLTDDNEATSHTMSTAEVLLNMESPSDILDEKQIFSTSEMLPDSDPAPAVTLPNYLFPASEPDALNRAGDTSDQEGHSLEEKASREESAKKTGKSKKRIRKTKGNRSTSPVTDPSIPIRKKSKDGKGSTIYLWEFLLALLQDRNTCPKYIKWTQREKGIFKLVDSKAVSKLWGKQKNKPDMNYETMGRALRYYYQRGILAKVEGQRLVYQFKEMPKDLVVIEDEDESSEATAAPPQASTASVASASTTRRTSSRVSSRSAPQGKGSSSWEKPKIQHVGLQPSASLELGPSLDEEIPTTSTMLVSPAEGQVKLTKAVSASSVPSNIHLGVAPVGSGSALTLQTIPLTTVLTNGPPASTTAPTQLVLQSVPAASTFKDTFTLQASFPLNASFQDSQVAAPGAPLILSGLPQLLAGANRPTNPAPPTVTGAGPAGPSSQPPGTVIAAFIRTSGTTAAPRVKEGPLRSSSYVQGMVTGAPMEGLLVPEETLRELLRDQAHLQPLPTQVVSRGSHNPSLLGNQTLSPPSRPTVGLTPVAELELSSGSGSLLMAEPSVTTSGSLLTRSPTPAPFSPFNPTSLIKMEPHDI
For another experiment, the target named is T9, ELK4 (Homo sapiens, UniProt P28324-2 1-405).
T9 sequence: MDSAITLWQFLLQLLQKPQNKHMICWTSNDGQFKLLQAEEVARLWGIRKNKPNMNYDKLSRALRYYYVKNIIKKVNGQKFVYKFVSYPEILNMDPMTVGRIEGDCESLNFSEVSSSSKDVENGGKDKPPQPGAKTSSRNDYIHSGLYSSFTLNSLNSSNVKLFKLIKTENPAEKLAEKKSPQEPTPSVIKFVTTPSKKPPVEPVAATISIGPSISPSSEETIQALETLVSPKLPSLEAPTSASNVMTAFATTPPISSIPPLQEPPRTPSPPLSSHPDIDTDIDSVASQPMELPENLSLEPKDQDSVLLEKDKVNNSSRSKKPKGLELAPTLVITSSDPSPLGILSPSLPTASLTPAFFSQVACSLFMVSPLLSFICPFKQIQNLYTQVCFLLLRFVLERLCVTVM
Particulars: protein: recombinant; tags: N-terminal GST; dsDNA, one strand shown. The method, boiled down: as §1

For the next experiment, the target named is T10, ETV2 (Homo sapiens, UniProt O00321 1-342).
T10 sequence: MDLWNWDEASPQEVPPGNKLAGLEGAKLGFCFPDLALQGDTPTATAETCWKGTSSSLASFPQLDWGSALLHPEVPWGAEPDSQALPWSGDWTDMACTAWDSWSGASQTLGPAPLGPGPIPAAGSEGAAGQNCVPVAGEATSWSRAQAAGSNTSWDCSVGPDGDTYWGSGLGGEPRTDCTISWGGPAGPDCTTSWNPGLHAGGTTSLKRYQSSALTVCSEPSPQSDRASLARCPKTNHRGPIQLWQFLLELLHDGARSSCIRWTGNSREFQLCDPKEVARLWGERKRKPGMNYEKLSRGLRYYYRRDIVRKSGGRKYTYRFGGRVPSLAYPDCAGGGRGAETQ
Particulars: protein: recombinant; tags: N-terminal GST; dsDNA, one strand shown. The gist of the method: as §1

The target in a further experiment is T11, ELF3 (Homo sapiens, UniProt P78545 1-371).
T11 sequence: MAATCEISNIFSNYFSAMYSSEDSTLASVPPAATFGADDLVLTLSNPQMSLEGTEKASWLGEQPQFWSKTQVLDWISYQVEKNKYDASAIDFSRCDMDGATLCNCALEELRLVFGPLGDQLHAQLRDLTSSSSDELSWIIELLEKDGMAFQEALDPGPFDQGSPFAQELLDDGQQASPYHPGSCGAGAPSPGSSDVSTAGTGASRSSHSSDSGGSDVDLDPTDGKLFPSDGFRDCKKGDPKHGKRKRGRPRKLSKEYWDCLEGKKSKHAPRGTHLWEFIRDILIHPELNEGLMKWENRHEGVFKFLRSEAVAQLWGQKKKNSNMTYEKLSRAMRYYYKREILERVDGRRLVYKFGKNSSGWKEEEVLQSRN
Particulars: protein: recombinant; tags: N-terminal GST; dsDNA, one strand shown. The method, boiled down: as §1

The next experiment concerns the target ETV1 (Homo sapiens, UniProt P50549 1-477). Conditions: protein: recombinant; tags: N-terminal GST; dsDNA, one strand shown. The gist of the method:
as §1

Chain of ETV5 (P41161 whole entry): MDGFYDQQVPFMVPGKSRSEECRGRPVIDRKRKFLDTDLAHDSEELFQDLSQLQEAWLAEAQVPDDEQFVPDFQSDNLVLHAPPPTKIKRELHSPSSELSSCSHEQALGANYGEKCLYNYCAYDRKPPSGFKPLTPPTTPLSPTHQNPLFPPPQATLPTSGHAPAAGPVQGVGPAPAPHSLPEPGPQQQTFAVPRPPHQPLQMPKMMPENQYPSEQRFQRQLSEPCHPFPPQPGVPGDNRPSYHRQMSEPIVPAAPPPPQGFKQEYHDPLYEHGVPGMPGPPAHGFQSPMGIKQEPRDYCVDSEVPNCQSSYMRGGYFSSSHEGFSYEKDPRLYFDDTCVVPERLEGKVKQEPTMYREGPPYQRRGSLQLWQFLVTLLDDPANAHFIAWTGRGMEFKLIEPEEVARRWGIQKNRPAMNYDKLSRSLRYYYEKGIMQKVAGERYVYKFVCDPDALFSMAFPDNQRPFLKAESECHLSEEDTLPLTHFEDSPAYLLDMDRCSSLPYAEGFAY
Chain of ETV1 (P50549 whole entry): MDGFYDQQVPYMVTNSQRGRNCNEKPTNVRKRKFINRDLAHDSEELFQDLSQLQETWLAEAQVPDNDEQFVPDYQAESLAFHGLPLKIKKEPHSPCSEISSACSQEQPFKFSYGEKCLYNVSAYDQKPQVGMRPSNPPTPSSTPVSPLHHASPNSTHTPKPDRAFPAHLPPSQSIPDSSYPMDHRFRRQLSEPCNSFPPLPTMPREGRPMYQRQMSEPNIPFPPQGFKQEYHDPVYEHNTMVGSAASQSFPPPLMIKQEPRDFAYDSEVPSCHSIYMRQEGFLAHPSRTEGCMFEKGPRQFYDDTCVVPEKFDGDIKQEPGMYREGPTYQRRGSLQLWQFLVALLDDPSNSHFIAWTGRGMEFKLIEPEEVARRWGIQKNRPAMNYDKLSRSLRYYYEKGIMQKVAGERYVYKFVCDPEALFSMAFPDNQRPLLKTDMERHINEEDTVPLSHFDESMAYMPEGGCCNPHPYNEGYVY
Chain of HSF1 (Q00613 whole entry): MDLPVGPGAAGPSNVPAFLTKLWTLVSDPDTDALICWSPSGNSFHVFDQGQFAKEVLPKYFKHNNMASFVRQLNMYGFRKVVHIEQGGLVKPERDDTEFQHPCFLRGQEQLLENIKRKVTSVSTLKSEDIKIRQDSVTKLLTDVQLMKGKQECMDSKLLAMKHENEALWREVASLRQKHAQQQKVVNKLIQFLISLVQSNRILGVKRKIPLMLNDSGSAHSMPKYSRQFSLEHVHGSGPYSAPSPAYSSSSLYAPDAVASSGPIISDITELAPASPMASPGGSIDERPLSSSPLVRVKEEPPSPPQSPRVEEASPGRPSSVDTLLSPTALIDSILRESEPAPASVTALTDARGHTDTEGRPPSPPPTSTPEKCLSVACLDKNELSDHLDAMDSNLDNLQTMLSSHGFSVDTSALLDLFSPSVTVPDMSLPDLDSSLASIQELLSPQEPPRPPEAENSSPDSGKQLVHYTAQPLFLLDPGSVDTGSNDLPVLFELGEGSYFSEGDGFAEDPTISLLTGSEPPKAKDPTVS

CCGTCC: the binding signal was 1.37 fold enrichment (6-mer frequency, TF over GST control) with FLI1; 1.37 fold enrichment (6-mer frequency, TF over GST control) with ELK1; 1.29 fold enrichment (6-mer frequency, TF over GST control) with GABPA; 1.42 fold enrichment (6-mer frequency, TF over GST control) in the experiment with ERG; 1.37 fold enrichment (6-mer frequency, TF over GST control) in the experiment with ELF1; 1.42 fold enrichment (6-mer frequency, TF over GST control) with EHF. Further, the binding signal was 1.21 fold enrichment (6-mer frequency, TF over GST control) with SPI1; 1.25 fold enrichment (6-mer frequency, TF over GST control) with SPIB; 1.39 fold enrichment (6-mer frequency, TF over GST control) with ELK3; 1.38 fold enrichment (6-mer frequency, TF over GST control) in the experiment with FEV; 1.26 fold enrichment (6-mer frequency, TF over GST control) in the experiment with ETV5; 1.03 fold enrichment (6-mer frequency, TF over GST control) with HSF1. The binding signal with SPIC was 1.39 fold enrichment (6-mer frequency, TF over GST control); in the experiment with ELF4 it was 1.37 fold enrichment (6-mer frequency, TF over GST control); in the experiment with ELK4, 1.28 fold enrichment (6-mer frequency, TF over GST control); with ETV2, 1.8 fold enrichment (6-mer frequency, TF over GST control); in the experiment with ELF3, 1.43 fold enrichment (6-mer frequency, TF over GST control); in the experiment with ETV1, 1.38 fold enrichment (6-mer frequency, TF over GST control).

Values taken from article PMC7862700, “An all-to-all approach to the identification of sequence-specific readers for epigenetic DNA modifications on cytosine”.
